Measured values from ChEMBL document CHEMBL3988442, “University of Dundee, Small-Polar-MMV Screening Library” (2021).
Out of some 48,000 compounds screened, about 13,000 (27%) showed an effect of 50% or more. Some of the results follow.

Each compound was assayed on Wolbachia pipientis (assay: Anti-Wolbachia Cell-Based Screen). Settings: 5 µM.
Format: functional
Set-up: scale not given: in the data most compounds retested in dose-response had high values
In the case of `O=C(O)C(F)(F)F.O=S(=O)(C1CC1)N1CCOCC2(CCN(c3ccccn3)C2)C1` (stereo not given), the “Percent Effect” value is reported as 8.73%.
For `CCSCc1nc(O)c2nnn(C3CCN(Cc4ccoc4)CC3)c2n1`, the “Percent Effect” value was 124.7%.
With `CCc1nnc2n1CCN(C(=O)c1cc(Br)c[nH]1)C2` the “Percent Effect” value was 2.696%.
`COCCN(Cc1cnn(C)c1)C(=O)C1COc2c(cccc2OC)C1` (stereo not given) was tested, and the “Percent Effect” value was -6.746%.
With `CNC(=O)C1(c2cnccn2)CCCN1C(=O)c1cccc(F)c1` (stereo not given) the “Percent Effect” value was 96.69%.
In the case of `NC(=O)CCCNC(=O)COc1ccccc1C(F)(F)F`, the “Percent Effect” value is reported as 8.512%.
With `CCn1ncc(Br)c1CN(C)S(=O)(=O)c1ccc(C)cc1` the “Percent Effect” value was 6.609%.
With `O=C(Cc1ccc(CO)cc1)N1CCN(c2ccccc2Cl)C(=O)C1` the “Percent Effect” value was -19.49%.
`c1cc2c(cc1CN1CCN(Cc3noc(C4CC4)n3)CC1)OCO2` was tested, and the “Percent Effect” value was 111.2%.
`O=C(c1cc(-c2ccco2)nc2c(Cl)cccc12)N1CCS(=O)(=O)CC1` was tested, and the “Percent Effect” value was -1.812%.
`CN(Cc1cccs1)C(=O)CN(C)C1CCc2ccccc21` (stereo not given) was tested, and the “Percent Effect” value was 8.524%.
With `COc1cccc(NC(=O)N2CC[C@@H]3CN(C)S(=O)(=O)[C@@H]3CC2)c1` the “Percent Effect” value was 108.6%.
`Cc1noc(C)c1CNCC1CCN(CC(O)c2ccccc2)CC1` (stereo not given) was tested, and the “Percent Effect” value was 0.6409%.
`Cc1nc2[nH]cnc(NCCCN3CCOCC3)c-2n1` was tested, and the “Percent Effect” value was 111.6%.
For `Cc1ccc(OCC(=O)NCC(F)(F)F)nc1`, the “Percent Effect” value was -4.389%.
With `CNC(=O)[C@@H]1C[C@@H](NC(=O)CSc2ccccc2)CN1C1CCOCC1` the “Percent Effect” value was 0.9976%.
`O=C(O)c1cc(-c2ccc3c(c2)OCO3)cc(S(=O)(=O)NC2CC2)c1` was tested, and the “Percent Effect” value was 1.562%.
With `COc1ccc(OC2CCN(Cc3ccn(C)c(=O)c3)CC2)cc1` the “Percent Effect” value was 90.95%.
For `CNc1nc(C2CCCN2C(C)=O)nc2c1CN(C1CCCC1)CC2` (stereo not given), the “Percent Effect” value was 121.2%.
With `COc1ccc(CNCCC(=O)N2CCc3sccc3C2)cc1O` the “Percent Effect” value was -10.83%.
With `CC(C)CC(NC(=O)c1cnn(C)c1)C(=O)Nc1cc[nH]n1` (stereo not given) the “Percent Effect” value was -3.159%.
In the case of `Cc1cccc(N2CCC(N3CCCC4(CN(C)C(=O)O4)C3)CC2)c1C` (stereo not given), the “Percent Effect” value is reported as 11.85%.
With `CCCN1C[C@H]2CC[C@@H]1CN(C(=O)c1ccc(N(C)CCO)cc1)C2` the “Percent Effect” value was -0.2946%.
`Cn1ncnc1NS(=O)(=O)c1ccc(F)cc1` was tested, and the “Percent Effect” value was -13.8%.
In the case of `O=C(c1cnn(-c2ccccc2)c1)N1CCN(c2cnccn2)CC1`, the “Percent Effect” value is reported as -7.881%.
With `Cc1nnc(C(C)N2CCN(Cc3ccc(C(F)(F)F)cc3)CC2)o1` (stereo not given) the “Percent Effect” value was 124.3%.
In the case of `C[C@@H]1CN(CC(C)(C)N2CCCCC2)C[C@@]1(O)C1CC1`, the “Percent Effect” value is reported as 17.38%.
`CC(=O)N1N=C(c2cccs2)OC1C(=O)NCCc1cccc(Cl)c1` (stereo not given) was tested, and the “Percent Effect” value was 135.3%.
With `CN(C)CC(=O)N1Cc2nnn(C)c2C(COCc2ccccn2)C1.O=C(O)C(F)(F)F.O=C(O)C(F)(F)F` (stereo not given) the “Percent Effect” value was 6.818%.
With `Cc1ccc(OCCNC(=O)C2CCOCC2)c(C)c1` the “Percent Effect” value was -7.551%.
`Cc1ccccc1CN1CCCN(CCN2CCOC2=O)CC1` was tested, and the “Percent Effect” value was 6.019%.
`Cc1nccn1-c1ccc(CNS(=O)(=O)N2CCCCC2C)cn1` (stereo not given) was tested, and the “Percent Effect” value was 6.496%.
In the case of `CCOC(=O)NC(=O)CSC(C)c1ccccc1F` (stereo not given), the “Percent Effect” value is reported as 4.048%.
In the case of `COCCCN1C(=O)CC[C@H]2CN(Cc3cc4ccccc4o3)CC[C@H]21`, the “Percent Effect” value is reported as -11.4%.
With `O=C(O)C(F)(F)F.c1ncn(Cc2cn3c(n2)CN(CC2CCCC2)CC3)n1` the “Percent Effect” value was -2.888%.
For `Cc1cc(NCCO)nc(N2CCN(C)CC2)c1C#N`, the “Percent Effect” value was 2.525%.
For `COc1cccc2c1OCC(C(=O)N1CCN(C3CCCC3)C(=O)C1)C2` (stereo not given), the “Percent Effect” value was -9.278%.
In the case of `Cc1nc(C)n(C2CCCN(C(=O)c3cccnc3NC(C)C)C2)n1` (stereo not given), the “Percent Effect” value is reported as -8.043%.
With `Cc1cc(N2CCN(Cc3ccc(C)o3)CC2)cc(C)n1` the “Percent Effect” value was 4.051%.
For `Cc1nn(C)c(Cl)c1C1CCCN1c1ncnc2sccc12` (stereo not given), the “Percent Effect” value was -14.86%.
For `COc1ccc(C(O)CNC(=O)Cn2ccc(=O)n(C)c2=O)cc1` (stereo not given), the “Percent Effect” value was 1.675%.
`c1ccc(C2CCCCN2Cc2nc(-c3cnccn3)no2)nc1` (stereo not given) was tested, and the “Percent Effect” value was 12.62%.
`CNC(=O)NC(=O)CN1CCN(c2ccc(C(=O)OC)cc2)CC1C` (stereo not given) was tested, and the “Percent Effect” value was 123.3%.
In the case of `O=S(=O)(CC1CCCN1S(=O)(=O)C1CC1)c1ccccc1` (stereo not given), the “Percent Effect” value is reported as 115.6%.
For `CCCc1nccn1-c1ccncc1`, the “Percent Effect” value was 13.78%.
With `CS(=O)(=O)N1CCCC12CCCN(C(=O)c1ccc[nH]1)C2` (stereo not given) the “Percent Effect” value was -4.016%.
`COCC1Cn2nnc(-c3cnn(C)c3)c2CN1Cc1ccoc1.O=C(O)C(F)(F)F` (stereo not given) was tested, and the “Percent Effect” value was 100.4%.
In the case of `CCCC(=O)N1CCC(c2nc(O)c3c(n2)CCN(C2CCCC2)C3)C1` (stereo not given), the “Percent Effect” value is reported as 91.38%.
With `CCOC(=O)c1ccc(N2CCN(Cc3c(C)nn(C)c3Cl)CC2)nc1` the “Percent Effect” value was -11.85%.
With `COc1ccnc(N2CCN(C(=O)CCc3nccs3)CC2)n1` the “Percent Effect” value was -9.419%.
For `COCCn1ccc(NCc2scnc2C)n1`, the “Percent Effect” value was 1.852%.
In the case of `Cc1[nH]nc(CCC(=O)NCC2COc3ccccc3C2)c1C` (stereo not given), the “Percent Effect” value is reported as -76.22%.
With `CC(C)c1ccc(CNC(c2ccc(F)cn2)C(C)C)cc1` (stereo not given) the “Percent Effect” value was 100.5%.
`Cc1cnn(CC2CCCN2CC(=O)N(C)Cc2ccsc2)c1` (stereo not given) was tested, and the “Percent Effect” value was -8.163%.
`Cn1ccc(CN2CCC(NC(=O)NC3CCCCC3)CC2)cc1=O` was tested, and the “Percent Effect” value was -14.97%.
With `CN1CCCC(c2nc3c([nH]2)CC(C)(C)CNC3=O)C1` (stereo not given) the “Percent Effect” value was -16.77%.
`N#Cc1ccc(CNC(=O)NC2CCN(CC(F)(F)F)C2)cc1` (stereo not given) was tested, and the “Percent Effect” value was 9.13%.
`COCc1c(C(=O)O)nnn1Cc1cccc(C(F)(F)F)c1` was tested, and the “Percent Effect” value was 8.575%.
`CCCC(=O)N1CCCC(c2cc3cccnc3c(O)n2)C1` (stereo not given) was tested, and the “Percent Effect” value was 167%.
For `CCS(=O)(=O)c1ccccc1C(=O)NCc1ccnc(N(C)C)c1`, the “Percent Effect” value was -0.6479%.
For `c1nc(N2CCc3[nH]cnc3C2)c2cc[nH]c2n1`, the “Percent Effect” value was 98.13%.
`C[S+]([O-])c1ccc(NC(=O)Cc2cccnc2)cc1F` (stereo not given) was tested, and the “Percent Effect” value was 6.367%.
With `Cc1ccc(NC2CCN(C(=O)c3cccc(F)c3F)CC2)nn1` the “Percent Effect” value was -1.212%.
For `Cc1nn(C)c(C)c1C1COCCN1C(=O)NC1CC1` (stereo not given), the “Percent Effect” value was -3.324%.
`COCCC(=O)NCCc1nc(N(C)C)ncc1-c1ccncc1` was tested, and the “Percent Effect” value was 140.1%.
